HP1b binding inh: blocks HP1-beta chromodomain binding to methylated histone tails; P83916; AlphaScreen HP1-beta / biotin-H3K9me3 peptide binding; Potency, µM (top dose mostly 114 µM), without a hit: top-dose activity change, negative = inhibition, most hits filed as inhibitors; actives 0.56% (n = 390,000); also: nearly all actives have a fitted effect of over 70% in size
Target sequence (P83916 whole entry, looked up): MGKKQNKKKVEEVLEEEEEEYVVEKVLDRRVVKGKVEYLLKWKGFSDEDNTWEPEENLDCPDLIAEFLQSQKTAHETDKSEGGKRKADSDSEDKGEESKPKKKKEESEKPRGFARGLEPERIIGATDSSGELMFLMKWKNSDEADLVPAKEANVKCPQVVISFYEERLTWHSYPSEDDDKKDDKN
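Compound inhibition of the preformed complex between 50 nM HP1-beta and 50 nM biotinylated H3K9me3 peptide was read by AlphaScreen. Buffer was PBS pH 7.4 with 0.01% Tween-20. Incubations ran 30 min at room temperature, with 10 ug/mL donor/acceptor beads.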
JMJD2A Tudor: JMJD2A Tudor domain (human) inhibition; O75164; AlphaScreen JMJD2A-Tudor / H3K4me3 peptide binding; Potency, µM (highest dose often 114 µM), for the others: at the top dose activity change, negative = inhibition, most hits filed as inhibitors; actives 4.4% (n = 390,000); also: % is scaled to controls: 0 for no effect and ±100 for the full control effect; nearly all actives have a fitted effect of over 50% in size
Sfp PPTase inh: blocks B. subtilis Sfp PPTase activity; Biochemical Sfp PPTase activity, qHTS; Potency, µM, inactives show largest response in the series, negative = inhibition, hits mostly inhibitors; actives 3.5% (n = 310,000);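 also: the enzyme is Sfp with the accession as filed and its product quenches rhodamine fluorescence; 0% = enzyme reaction without inhibitor and -100% = no enzyme wells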
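With Hepes-Na pH 7.6 buffer containing 10 mM MgCl2, Sfp (15 nM) modified BHQ-2-YbbR (12.5 uM) using rhodamine-CoA (5 uM). Two reads 30 minutes apart at 525/598 nm yielded each well's rate.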
TDP1 block: inhibitors of human tyrosyl-DNA phosphodiesterase TDP1 | Q9NUW8 | recombinant TDP1, AlphaScreen DNA substrate cleavage | Potency, µM (highest dose often 130 µM), without a hit: at the highest dose activity change, negative = inhibition, usual class: inhibitors | actives 0.28% (n = 350,000) | AID 485290; also: % is scaled to controls: 0 for no effect and ±100 for the full control effect; nearly all actives have a fitted effect of over 40% in size
Target sequence (Q9NUW8 whole entry, looked up): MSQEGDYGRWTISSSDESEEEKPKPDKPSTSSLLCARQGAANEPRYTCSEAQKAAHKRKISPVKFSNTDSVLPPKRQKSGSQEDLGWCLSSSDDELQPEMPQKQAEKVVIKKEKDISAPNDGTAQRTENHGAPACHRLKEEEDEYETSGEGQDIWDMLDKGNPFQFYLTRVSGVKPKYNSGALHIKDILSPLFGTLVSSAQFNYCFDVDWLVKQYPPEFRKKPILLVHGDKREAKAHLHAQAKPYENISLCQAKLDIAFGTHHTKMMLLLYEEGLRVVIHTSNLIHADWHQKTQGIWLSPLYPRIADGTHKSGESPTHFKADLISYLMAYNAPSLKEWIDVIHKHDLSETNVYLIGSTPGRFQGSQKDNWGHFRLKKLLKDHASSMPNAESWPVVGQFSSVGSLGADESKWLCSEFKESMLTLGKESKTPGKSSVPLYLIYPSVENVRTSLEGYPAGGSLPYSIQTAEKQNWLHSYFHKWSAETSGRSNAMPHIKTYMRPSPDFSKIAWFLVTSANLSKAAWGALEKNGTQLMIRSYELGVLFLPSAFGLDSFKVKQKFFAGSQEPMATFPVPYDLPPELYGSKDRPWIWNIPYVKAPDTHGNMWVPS
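Here, a 5' biotin and 3' phosphotyrosine-FITC DNA oligonucleotide reports Tdp1 activity: intact substrate bridges AlphaScreen beads, while cleavage leaves a 3' phosphate and drops signal. All incubations at room temperature.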
G9a block: inhibitors of human histone lysine methyltransferase G9a; Q96KQ7; G9a H3K9 monomethylation, AlphaScreen, 2 h; Potency, µM (top dose mostly 102 µM), for the others: at the top dose activity, negative = inhibition, actives largely listed as inhibitors; actives 8.8% (n = 350,000); AID 504332; also: % is scaled to controls: 0 for no effect and ±100 for the full control effect; nearly all actives have a fitted effect of over 75% in size
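AlphaScreen detection with an anti-monomethyl H3K9 antibody quantified product after a 2 h room-temperature reaction containing 500 nM biotinylated H3K9 peptide, 20 µM SAM and 20 nM enzyme, which had been preincubated 15 min with compound.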
BAZ2B inh: inhibitors of human BAZ2B bromodomain; Q9UIF8; AlphaScreen BAZ2B-H3K14Ac peptide displacement; Potency, µM (titrated, usually from 114 µM), for the others: top-dose activity change, negative = inhibition, hits mostly inhibitors; actives 4.4% (n = 360,000); also: % is scaled to controls: 0 for no effect and ±100 for the full control effect; nearly all actives have a fitted effect of over 60% in size
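Inhibition is scored as reduced AlphaScreen emission. The BAZ2B/b-H3(5-23)K14Ac complex (50 nM each) in PBS pH 7.4, 0.01% Tween-20 meets compound (up to 110 uM) for 30 min at RT before bead addition.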
Numbers without * were called inactive; ? = inconclusive; . = no result given; [ ] = another dose, or the depositor's remark. In the library only some 12% were active in any assay of this set; here they are far more common. Calls follow the shape of the dose curve; as a rule, active = well fitted curve in the direction sought with a large enough effect; inconclusive = small, poorly fitted or top-dose-only effect, or another doubt; inactive = no such curve, though single readings can be large; an effect the other way counts as inactive or inconclusive. Potency is read from the fitted curve at half-maximal effect.

SMILES	HP1b binding inh	JMJD2A Tudor	Sfp PPTase inh	TDP1 block	G9a block	BAZ2B inh
O=C(NCCC1CCCCN1S(=O)(=O)c1cccs1)C(=O)Nc1cccc(F)c1 (centres undefined)	30.9%	-7.9%	.	-4.0%	-24.0%	24.4%
CCCCN(C)c1nc(-c2ccco2)c2c(c1C#N)CC(C)(C)OC2	32.4%	89.1µM*	35.5µM*	.	44.7µM*	32.0%
CCc1ccc(NC2CC(=O)N(CCc3ccc(OC)c(OC)c3)C2=O)cc1 (centres undefined)	?	?	1.5%	2.7%	50.1µM*	-26.2%
COc1ccc(C2Nc3ccccc3C(=O)N2CC(C)(C)C)cc1COc1ccc(NC(C)=O)cc1 (centres undefined)	.	56.2µM*	.	3.8%	.	.
CCn1c2ccccc2c2cc(CNCc3ccc(OC)cc3OC)ccc21	?	?	22.4µM*	9.0%	39.8µM*	44.7µM*
CC(C)C(=O)NCCc1c[nH]c2ccccc12	34.6%	-7.4%[57.1 µM]	-10.3%	1.1%	-0.2%[59 µM]	4.1%
COC(=O)c1cc(C(=O)Nc2nnc(CC(C)C)s2)cc([N+](=O)[O-])c1	10.8%	-23.2%	-2.4%	8.2%	-18.1%[59 µM]	-1.1%
COc1ccc(C(=O)CSc2nnc(CNC(=O)c3ccco3)n2C)cc1	-1.8%	-30.5%	15.8%	8.2%	-18.7%[12.7 µM]	-19.6%
COc1ccc(C(=O)N2CCN(Cc3cc(OC)ccc3OC)CC2)cc1	?	50.1µM*	?	5.0%	31.6µM*	?
Cc1c(C(=O)Nc2ccc3c(c2)OCCO3)cnn1C	28.8%	-8.9%	9.8%	0.7%	15.6%[59 µM]	4.6%
CCOc1ccc(C2NC(=O)NC(C)=C2C(=O)OCc2ccccc2)cc1 (centres undefined)	12.9%	-5.5%	10.1%	.	-11.7%[0.501 µM]	3.9%
CN1CCC(C(=O)C(=O)O)C1=O (centres undefined)	70.8µM*	20µM*	.	.	.	.
O=c1c2ccccc2cnn1Cc1ccc(Br)cc1F	34.5%	15.9%	20.4%	.	48.6%	24.5%
C=CCOc1ccc(/C=N/NC(=O)C(=O)N2CCCCCC2)cc1OC	-3.7%	-10.1%	6.8%	3.7%	14.7%	3.7%
Cc1cccc(N(Cc2cc3ccccc3[nH]c2=O)C(=O)c2ccco2)c1C	19.1%	-10.3%	79.4µM*	7.0%	3.4%[12.7 µM]	-6.5%
CCOc1ccc(-c2nc(Cn3c(=O)cc(C)c4c(C)nn(-c5ccccc5)c43)c(C)o2)cc1	30.5%	-19.7%	.	0.6%	6.0%[59 µM]	-16.4%
COc1cc(O)c(C(CCN2CCCC2)c2ccc(N(C)C)cc2)c(OC)c1 (centres undefined)	?	22.4µM*	-21.9%	26.2%	?	35.5µM*
CCN(CC)CCNC(=O)c1ccc(NC(=O)C2CC(=O)N(c3ccc4c(c3)OCCO4)C2)cc1 (centres undefined)	12.8%	-8.5%	.	0.5%	39.8µM*	0.2%
CCC(CC)c1nnc(NC(=O)c2c(-c3ccccc3)noc2C)s1	13.8%	-17.2%	18.4%	1.2%	39.8µM*	-2.3%
CCN(CC(=O)Nc1ccc(OC)cc1)C(=O)c1ccc2c(c1)NC(=O)CS2	-5.1%	-16.3%	.	-14.4%	44.7µM*	5.2%
CCOC(=O)Oc1c(OC)cc(C(=O)O[C@@H]2C[C@@H]3CN4CCc5c([nH]c6cc(OC)ccc56)[C@H]4C[C@@H]3[C@H](C(=O)OC)[C@H]2OC)cc1OC	10.8%	?	.	.	8.91µM*	?
C=CCCN(Cc1ccc(OC)cc1)S(=O)(=O)c1ccccc1Br	115.5%	55.2%	-5.0%	-12.7%	.	.
CN1CCN/C1=C(/C(Cl)=C(Cl)Cl)[N+](=O)[O-]	35.8%	?	-2.9%	5.3%	12.6µM*	-27.2%
Cc1ccc(C2=CSC3=NCCN23)cc1	24.6%	-1.0%	.	.	.	.
CC(=O)c1cc(CC(=O)N2CCc3c([nH]c4ccccc34)C2c2ccccn2)cs1 (centres undefined)	-18.3%	?	20µM*	8.3%	?	-35.7%
SMILES	HP1b binding inh	JMJD2A Tudor	Sfp PPTase inh	TDP1 block	G9a block	BAZ2B inh
COc1ccc(N2C(=O)CC(Sc3nc(C)cc(C)c3C#N)C2=O)cc1 (centres undefined)	10.5%	-4.3%	-7.0%	-0.4%[56.1 µM]	?	4.4%
CCOc1ccc(NC(=O)CSc2nnnn2C2CC2)cc1S(=O)(=O)N1CCCC1	26.9%	-11.0%	.	2.1%	-8.6%[59 µM]	0.6%
COc1cccc(C(=O)Nc2cccc(OCc3cc(=O)n4c5c(sc4n3)CCCC5)c2)c1	19.8%	-13.6%	.	6.4%	-31.0%[59 µM]	-0.6%
O=c1ccn(CCCBr)c(=O)[nH]1	39.2%	4.1%	20.1%	4.1%	39.8µM*	-3.6%
CC1CCCN(CCCOc2ccc([N+](=O)[O-])cc2)C1 (centres undefined)	-24.7%	22.4µM*	-10.7%	-11.0%	8.91µM*	?
CCN1CCN(c2nc3ccccc3nc2C(C#N)C(=O)OCc2ccccc2)CC1 (centres undefined)	-5.7%	?	3.5%	8.8%	39.8µM*	-35.2%
Cc1ccc2nc(-c3ccc(Cl)c(NC(=O)COc4cccc(C)c4C)c3)oc2c1	26.8%	4.1%	.	-0.6%	-1.5%[59 µM]	-13.2%
O=c1oc2ccc(NS(=O)(=O)c3cccc4cccnc34)cc2s1	-1.1%	-24.5%	-2.2%	.	-4.4%[59 µM]	-7.4%
CC1=NOC(=O)/C1=C\c1ccc(-c2cc(Cl)ccc2Cl)o1	?	?	17.8µM*	.	?	?
C[C@H]1CN([C@@H](C)CO)C(=O)Cc2cc(NC(=O)CCC(F)(F)F)ccc2O[C@H]1CN(C)S(=O)(=O)c1ccc(Cl)cc1	38.7%	-9.2%	.	-0.1%	.	.
CCNc1ncc2nc(-c3cccs3)c(=O)n(Cc3ccc(F)cc3)c2n1	.	.	15.1%	.	-3.3%[0.501 µM]	.
COc1ccc(N2CC(C(=O)Nc3nnc(SCC(=O)NC4CCCC4)s3)CC2=O)cc1 (centres undefined)	15.2%	?	?	4.6%	31.6µM*	-12.6%
Cc1ccc(C2(C)NC(=O)N(CC(=O)NNC(=O)c3ccccc3F)C2=O)cc1 (centres undefined)	19.0%	-2.9%	.	1.0%	28.8%[59 µM]	-8.2%
CC(=O)c1ccc(COC(=O)Cc2ccc([N+](=O)[O-])cc2)cc1	39.5%	0.7%	-3.1%	.	36.8%	-3.6%
COc1cc(OC)c2ccc(=O)oc2c1C(CCN1CCN(c2ccccc2)CC1)c1ccc(N(C)C)cc1 (centres undefined)	?	22.4µM*	13.6%	24.4%	-137.6%[59 µM]	35.5µM*
Cc1cccc(Nc2nnc(SCC(=O)c3ccc(Br)s3)s2)c1C	25.6%	-12.5%	5.8%	-3.2%	4.47µM*	-35.6%
COc1cc(OC)cc(C(=O)NC2CCCN(Cc3ccc(Cl)cc3)C2)c1 (centres undefined)	8.6%	-25.5%	?	.	.	4.0%
COc1cccc(/C=C2\C(=O)N(c3cccc(C)c3)C(=O)c3ccccc32)c1	-13.9%	-31.2%	-15.2%	-2.7%	17.8µM*	?
C(=N\N1CCN(Cc2ccccc2)CC1)/c1ccccc1	4.8%	-9.6%[11.4 µM]	9.5%	.	?	?
c1ccc(NCc2cccnc2)cc1	18.2%	-20.0%	16.7%	0.0%	44.7µM*	-6.8%
COc1cccc(OC)c1C(=O)Nc1cccc(C(C)=O)c1	2.3%	-13.0%[57.1 µM]	9.7%	3.2%	28.1%[59 µM]	8.3%
C#CCOCCOCCOCCNc1nc(N2CCN(C(=O)Cn3cc(CCCN=C(N)N)nn3)CC2)nc(N2CCN(C(=O)Cn3cc(CCCN=C(N)N)nn3)CC2)n1	.	.	19.2%	.	25.1µM*	?

Compound activity deposited in PubChem BioAssay by National Center for Advancing Translational Sciences (NCATS).
